Data published in the supplement of paper PMC3334620.
In all, about 33,000 sequences were measured (“E-score (-0.5 to 0.5)”: median about -0.012, highest 2% from about 0.29 on). Only a selection was taken, and the highest values are over-represented in it overall.

Target: T1, Ybr033w (UniProt P38073)
T1 sequence: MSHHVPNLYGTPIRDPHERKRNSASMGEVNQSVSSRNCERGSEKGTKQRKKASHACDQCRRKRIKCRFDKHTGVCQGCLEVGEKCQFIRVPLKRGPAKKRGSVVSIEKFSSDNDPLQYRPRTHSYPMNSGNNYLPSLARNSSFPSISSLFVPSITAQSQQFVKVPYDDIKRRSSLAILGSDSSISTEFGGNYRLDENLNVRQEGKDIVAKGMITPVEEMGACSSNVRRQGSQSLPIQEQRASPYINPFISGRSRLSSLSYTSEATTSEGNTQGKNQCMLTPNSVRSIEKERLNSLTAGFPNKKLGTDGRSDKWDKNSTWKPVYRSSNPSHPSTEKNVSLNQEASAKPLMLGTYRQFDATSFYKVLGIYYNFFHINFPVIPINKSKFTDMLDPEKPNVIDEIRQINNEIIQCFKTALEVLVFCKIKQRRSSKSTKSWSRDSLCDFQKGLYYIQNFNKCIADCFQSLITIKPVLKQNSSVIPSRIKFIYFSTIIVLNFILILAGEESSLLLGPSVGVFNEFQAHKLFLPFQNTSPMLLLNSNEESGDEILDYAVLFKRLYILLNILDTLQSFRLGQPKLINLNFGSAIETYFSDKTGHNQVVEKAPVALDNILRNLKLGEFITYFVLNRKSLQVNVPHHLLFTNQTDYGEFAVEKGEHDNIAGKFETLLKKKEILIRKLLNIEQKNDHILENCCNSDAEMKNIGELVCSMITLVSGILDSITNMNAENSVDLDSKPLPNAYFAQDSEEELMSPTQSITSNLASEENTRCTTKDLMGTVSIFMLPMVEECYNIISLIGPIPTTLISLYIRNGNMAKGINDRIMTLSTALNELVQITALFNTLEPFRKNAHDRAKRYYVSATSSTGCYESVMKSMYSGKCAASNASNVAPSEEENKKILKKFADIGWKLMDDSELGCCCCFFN
Test: PBM E-score (8-mer binding enrichment) (E-score (-0.5 to 0.5)); higher = stronger / more preferred TF binding
Conditions: protein concentration: 200 nM; construct: GST-full length
Outline: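 Using PURExpress in vitro transcription/translation, GST-tagged yeast transcription factors were made in full-length or DNA-binding-domain form. These were applied at about 100-200 nM to double-stranded universal all-10-mer Agilent arrays, and bound protein was detected with fluorescent anti-GST. Scans were normalised with masliner before the Universal PBM Analysis Suite assigned E-scores to ungapped eight-base words pooled with their reverse complements.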

Sequence	PBM E-score
CGACGGTA	-0.0307
ATAATATC	0.28
ATTACAAG	0.18
GTTGTAGA	0.00414
CACGCGCG	-0.0876
AATTTCTA	0.209
AGCAAGCC	-0.126
ACAAGTTA	0.185
CTAATTTA	0.257
GAAGCGCC	-0.0866
AATTTTCT	0.145
ACATGTTA	0.289
CGCAAATC	-0.0144
ATATTACC	0.227
GAGGCCTC	-0.37
ACAAATAT	0.287
GACGACAA	0.293
ATTCTTAA	0.0371
TGAAGGAA	0.211
ATTTTTGG	0.0437
AACTTAAG	0.0775
TCTGTCCA	-0.0429
AGGCAGTG	-0.0313
AATGATCT	0.157
AAATAGTC	0.0679

Sequence	PBM E-score
AACATATA	0.298
ACGTTACT	0.0376
GAAAGCCA	-0.136
AAATTTGT	0.303
AGCCCAGC	-0.2
CATATTAG	0.202
AACAAGTT	0.188
AATTAAGC	0.169
GTGGAAAA	0.298
ATATATAT	0.141
ATGGCCTG	-0.16
CCTCTGCG	-0.252
AACTAATT	0.293
CAGGTCGA	0.141
ACGGAAAG	0.0247
CAATAAGC	0.0395
CGCCCCAA	-0.118
GATAAAGC	0.159
GTCCAGAC	-0.308
ACAAGTAT	0.249
CAGTAATG	0.282
CGGATATC	0.0386
CAGAAAAA	0.0895
TGGATAAA	0.391
ACTTTAAT	0.114

Sequence	PBM E-score
CCCACAAA	0.0286
AATCACCA	0.295
AATATAAA	0.344
CTCTGCTC	-0.16
GTGTGTGA	0.0756
ACTATCCG	0.16
ATACAAGC	0.209
GAATAAGC	0.189
ATCTATTC	0.132
ACAATTAC	0.202
CCTTTGCA	0.0151
AAGTTTAA	0.139
AAATGATG	0.248
AAGTAATG	0.141
GAATAAGA	0.0352
CTATAATA	0.156
CCACCTCA	-0.134
ATGCCCGA	-0.106
GGATATTA	0.144
TACTAGTA	0.377
TAATAACA	0.226
AGGTAGAC	-0.212
AATCAAGC	0.0885
TAAAGGTA	0.0512
ATTATATA	0.297

Sequence	PBM E-score
GTTAATGA	0.12
CGGGATTC	-0.0497
AACAAACG	0.183
GAAAGTAC	0.0791
CAATACTA	0.143
CTGATAAG	0.126
ATTAAATG	0.347
CGGAAATC	0.067
ATTAACGG	0.159
AGATAATC	0.306
ACGACGTA	0.0878
CCTAAATC	0.0625
AGGATTAT	0.306
TAGATAAA	0.341
CCTATTCG	-0.149
CTAATAGA	0.06
TGAAGAAA	0.134
ATTTACCG	0.132
ACTAACCA	0.11
GGTGGTAC	-0.231
AAAAACAT	0.21
AATAACCG	-0.0165
ATATTCCG	0.428
ACCATGAC	-0.0754
TCAAGAAA	0.291

Sequence	PBM E-score
ACCTACCG	-0.0859
GGTATACA	0.00479
CGCCAGAG	-0.045
CTTTTCGC	0.241
ACCAATCC	-0.0137
CTTAAACA	0.104
ATTGAAAG	0.111
CATTTACA	0.197
ACACCGTC	-0.0477
ACTTAGCA	0.00122
GTAACCAC	-0.255
ATAATCGG	0.162
TGTATACA	0.341
ACTGACGA	-0.0835
ATTCCACG	-0.0625
AGGGATTA	0.187
AATGTAAG	0.288
CAAATTAA	0.212
CAATAACA	0.066
ACTATTTG	0.248
AAATGTTA	0.149
AAGTCTTA	-0.00514
GACTAATC	0.0103
CCGACCAA	-0.0529
GATGATCA	0.0749

Sequence	PBM E-score
ATTAAATA	0.33
CAAAGCTC	-0.212
TACGACTA	0.0548
TCCTTTAA	0.132
ACTTTTAC	0.327
GCGCGCGC	0.334
ACCGACAG	-0.135
TAATAAGA	0.184
AATAATGA	0.247
AAAGATAC	0.12
ATATTCCC	0.329
CCCTTTGC	-0.134
CCGAATAG	0.0196
GATATTAA	0.251
CTGGAAGA	0.189
GCGGATAA	0.416
GATAATCA	0.236
AGATTCTG	-0.0373
GCAAAATA	0.287
CATTATCC	0.224
TAACAATA	0.273
AACATACA	0.179
CCGCTAAC	-0.0857
AGAGGAGG	-0.26
GGAATTAC	0.291

Sequence	PBM E-score
AAACTCCG	0.17
AGGATACT	-0.0125
AAACTTCG	0.0988
AGAAATTG	0.281
AGGATCAG	-0.166
AATTCCGC	0.172
AGGAAGAT	0.323
AGAATTTC	0.0968
ATATAAAG	0.211
CTGGTCCA	-0.17
AGTCTCAC	-0.0327
TAATATAA	0.379
CTTTTATC	0.232
ACCTTTTG	-0.0505
GGCCTACC	-0.113
GCCCATCA	-0.178
CTGGATTC	0.00016
ACTTATAT	0.328
AACATAAA	0.11
AGTATACA	0.185
ATTAATTC	0.291
AACATTTC	0.272
